This note sets out measurements from PubChem BioAssay (Tox21).

The nature of experiment [1]: qHTS assay to identify small molecule agonists of the estrogen receptor alpha (ER-alpha) signaling pathway in the presence of an antagonist - cell viability counter screen (AID 1259386).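 Also: cells exposed to compounds for 22 h at 37 °C before the viability read; nearly all actives have a fitted effect of over 30% in size.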 Also: potency is read from the fitted curve at half-maximal effect. In a few lines:
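In this counter screen, compound effects on VM7Luc4E2 viability were tested in the presence of the antagonist ICI-182,780 at 10.0nM final. Compounds were dosed at 15 concentrations, exposure lasted 22hr, and the CellTiter-Fluor signal was read.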

Experiment [2] deals with Progesterone receptor (Homo sapiens) (UniProt P06401). Briefly: qHTS assay to identify small molecule agonists of the progesterone receptor (PR) signaling pathway (AID 1346784; calls by dose curve; also: nearly all actives have a fitted effect of over 30% in size). The procedure, abridged:
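Reporter assay, GripTite PR-UAS-bla HEK 293T cells: 16 hr exposure to DMSO-dissolved compounds at 37C, 5% CO2, in steroid-depleted (2% charcoal-stripped FBS) medium; beta-lactamase measured by FRET fluorescence.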

Experiment [3] is described as follows: qHTS assay to identify small molecule antagonists of the progesterone receptor (PR) signaling pathway - cell viability counter screen (AID 1346798). Also: series mostly up to about 92 µM; nearly all actives have a fitted effect of over 50% in size. The procedure, abridged: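 In the same plates used for the beta-lactamase readout, cell viability of compound- and R5020-treated PR-UAS-bla HEK293T cells (16 hr, 37C) was assessed by CellTiter-Glo luminescence.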

Experiment [4] is described as follows: qHTS assay to identify small molecule agonists of the progesterone receptor (PR) signaling pathway - cell viability counter screen (AID 1346799; calls by dose curve; also: nearly all actives have a fitted effect of over 45% in size). In a few lines: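 Multiplexed viability read: CellTiter-Glo luminescence, 30 min RT, following LiveBLAzer FRET measurement on PR-UAS-bla HEK293T cells exposed to compounds 16 hr.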
Experiment [5] is described as follows: qHTS assay to identify small molecule antagonists of the TGF-beta/Smad signaling pathway - cell viability counter screen (AID 1346824). Also: nearly all actives have a fitted effect of over 50% in size. In a few lines: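 SBE-bla HEK 293T cells, incubated overnight, then compound plus 0.25 ng/mL TGF-beta1 (stock added) for 5 hr at 37 C. Viability was read in the same wells by CellTiter-Glo luminescence after 30 min at room temperature.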

Experiment [6] in a line: qHTS assay to identify small molecule agonists of the TGF-beta/Smad signaling pathway - cell viability counter screen (AID 1346829). Also: top concentration of the series differs between compounds; nearly all actives have a fitted effect of over 45% in size. In a few lines:
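In parallel with the Smad reporter read, viability of HEK 293T cells stably carrying SBE-bla is quantified by ATP luminescence following 5 hr compound treatment.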

The nature of experiment [7]: qHTS assay to identify small molecule agonists of the TGF-beta/Smad signaling pathway (AID 1346859; active = well fitted activation curve with a large enough effect in the signal ratio in the repeat runs, not every such curve was filed as active; the % refers to the signal ratio; also: series mostly up to about 77 µM). The procedure, abridged: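 Screening used HEK 293T SBE-bla cells at 4,000/well. Test agents: 5 hr, 37 C. Detection: FRET substrate, 2 hr RT, then excitation 405 nm with emissions at 460 and 530 nm.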
Experiment [8] addresses Thyrotropin-releasing hormone receptor (Homo sapiens) (UniProt P34981). Put plainly: qHTS assay to identify small molecule antagonists of the thyrotropin-releasing hormone receptor (TRHR) signaling pathway (AID 1346877; active = well fitted inhibition curve with a large enough effect in the repeat runs, not every such curve was filed as active; also: series mostly up to about 51 µM). In a few lines: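 Kinetic fluorescence (3 min, 1 s resolution) following stimulation with TRH at 1 nM final; HEK293 cells bearing human TRHR; 5 min compound preincubation at RT; concentration-response over 15 points, triplicates.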

Experiment [9] has the same target. Put plainly: qHTS assay to identify small molecule agonists of the thyrotropin-releasing hormone receptor (TRHR) signaling pathway (AID 1346891; calls by dose curve; also: series mostly up to about 58 µM). The procedure, abridged:
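Readout was intracellular calcium fluorescence in TRHR-Hek293 cells. Cells were incubated 18 h, dye-loaded 2 h at 37 °C, and treated with compound in agonist mode.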

A short description of experiment [10]: Human pregnane X receptor (PXR) small molecule agonists, qHTS cell viability counter screen (AID 1346977). Also: nearly all actives have a fitted effect of over 50% in size. Also: potency is read from the fitted curve at half-maximal effect. The procedure, abridged:
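In each well, the PXR reporter HepG2 line was checked for viability: CellTiter-Fluor reagent added 23hr post-dosing, fluorescence read after 1hr incubation at 37C.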

Experiment [11] can be described thus: Caspase-3/7 induction in HepG2 cells by small molecules, qHTS assay (AID 1346978). Also: nearly all actives have a fitted effect of over 15% in size. The procedure, abridged: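 Wild-type HepG2 cells, 2,000/well, settled 5 hr at 37 C and 5% CO2, then compound-treated for 17 hr; caspase-3/7 activity read by luminescent Caspase-Glo 3/7 after 30 min at room temperature.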
Experiment [12] in a line: Caspase-3/7 induction in CHO-K1 cells by small molecules, qHTS cell viability counter screen (AID 1346979). Also: nearly all actives have a fitted effect of over 35% in size. Also: potency is read from the fitted curve at half-maximal effect. The procedure, abridged: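 Following a 5hr settling period, CHO-K1 cells at 1,500 per well received DMSO-dissolved compounds. Cell viability was quantified 16hr later by CellTiter-Fluor fluorescence, measured after 1hr with reagent at 37C.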
Experiment [13] is described as follows: Caspase-3/7 induction in CHO-K1 cells by small molecules, qHTS assay (AID 1346980). Also: nearly all actives have a fitted effect of over 15% in size. In a few lines: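 Wild-type CHO-K1 cells exposed to compounds for 17hr at 37 C, 5% CO2. Caspase-3/7 activity then measured by Caspase-Glo 3/7 luminescence after 30min at room temperature.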
A short description of experiment [14]: Caspase-3/7 induction in HepG2 cells by small molecules, qHTS cell viability counter screen (AID 1346981). Also: nearly all actives have a fitted effect of over 30% in size. Also: potency is read from the fitted curve at half-maximal effect. The procedure, abridged:
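In this quantitative HTS counter screen, compounds delivered in DMSO were left on unmodified HepG2 cells for 16 hr at 37 C. Viability was then determined fluorometrically with CellTiter-Fluor, in parallel with caspase-3/7 induction in the same wells.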

Experiment [15] deals with Nuclear receptor subfamily 1 group I member 2 (Homo sapiens) (UniProt O75469). Put plainly: Human pregnane X receptor (PXR) small molecule agonists, qHTS assay (AID 1346982). Also: nearly all actives have a fitted effect of over 35% in size. Also: potency is read from the fitted curve at half-maximal effect. In a few lines: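 Reporter HepG2 cells expressing PXR-Luc are cultured in charcoal-stripped FBS (5%), treated with compounds for 24 hr at 37 C, and assayed by ONE-Glo luminescence after 30 min at room temperature.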
Nuclear receptor subfamily 1 group I member 2 (Homo sapiens), sequence (O75469 whole entry, looked up): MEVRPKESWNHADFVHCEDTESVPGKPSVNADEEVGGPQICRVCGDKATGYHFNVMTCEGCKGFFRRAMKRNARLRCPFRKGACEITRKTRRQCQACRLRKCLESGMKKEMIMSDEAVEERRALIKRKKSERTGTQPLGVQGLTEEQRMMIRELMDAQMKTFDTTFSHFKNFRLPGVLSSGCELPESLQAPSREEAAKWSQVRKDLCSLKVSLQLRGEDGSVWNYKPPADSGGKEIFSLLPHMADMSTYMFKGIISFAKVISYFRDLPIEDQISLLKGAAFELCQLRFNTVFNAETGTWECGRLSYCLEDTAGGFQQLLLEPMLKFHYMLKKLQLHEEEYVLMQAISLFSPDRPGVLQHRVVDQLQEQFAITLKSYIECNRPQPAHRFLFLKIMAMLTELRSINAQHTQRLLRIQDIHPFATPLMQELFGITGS

Experiment [16] has as its target Acetylcholinesterase (Homo sapiens) (UniProt P22303). Put plainly: Acetylcholinesterase (AChE) small molecule antagonists: colormetric cell-based qHTS assay (AID 1347395; calls by dose curve; also: nearly all actives have a fitted effect of over 30% in size). The procedure, abridged: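 After overnight attachment at 37 C, SH-SY5Y cells get 30 min compound exposure; detection cocktail (acetylthiocholine, DTNB) then incubates 90 min at 37 C, and absorbance reflects AChE-generated thiocholine.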

Experiment [17] deals with Progesterone receptor (Homo sapiens) (UniProt P06401). Briefly: qHTS assay to identify small molecule antagonists of the progesterone receptor (PR) signaling pathway (AID 1346795; active = well fitted inhibition curve with a large enough effect in the signal ratio in the repeat runs, not every such curve was filed as active; the % refers to the signal ratio; also: potency is read from the fitted curve at half-maximal effect). In a few lines:
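Stimulus R5020 at 1 nM final; cells HEK293T PR-UAS-bla; medium with 2% charcoal-stripped FBS; compound exposure 16 hr at 37C, 5% CO2; detection by FRET beta-lactamase substrate, 2 hr, room temperature.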

Molecules are shown by their SMILES. Where “and” joins values, the source holds several entries; their conditions need not be identical. Equal values may be shown once. Inconclusive results are not listed. Some structures have more than one record in an assay (separate samples or runs), and their calls can disagree. Calls of active or inactive are those of the source. Unless noted, calls follow the shape of the dose curve; as a rule, active = well fitted curve in the direction sought with a large enough effect in the repeat runs; inconclusive = weak or mixed curves; inactive = no such curve, though single readings can be large; an effect the other way counts as inactive or inconclusive.

Thyrotropin-releasing hormone receptor (Homo sapiens), sequence (P34981 whole entry, looked up): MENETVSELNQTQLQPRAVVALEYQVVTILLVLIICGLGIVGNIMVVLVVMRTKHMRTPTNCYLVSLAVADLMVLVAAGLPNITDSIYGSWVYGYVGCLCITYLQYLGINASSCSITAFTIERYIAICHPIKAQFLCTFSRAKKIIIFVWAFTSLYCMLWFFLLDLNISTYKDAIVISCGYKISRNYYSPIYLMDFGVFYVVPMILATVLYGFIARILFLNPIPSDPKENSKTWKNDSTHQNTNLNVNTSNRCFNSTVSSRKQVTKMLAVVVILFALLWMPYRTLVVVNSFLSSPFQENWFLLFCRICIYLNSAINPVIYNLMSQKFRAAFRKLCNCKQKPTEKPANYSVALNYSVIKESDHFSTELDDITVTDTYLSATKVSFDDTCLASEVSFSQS
Progesterone receptor (Homo sapiens), sequence (P06401 whole entry, looked up): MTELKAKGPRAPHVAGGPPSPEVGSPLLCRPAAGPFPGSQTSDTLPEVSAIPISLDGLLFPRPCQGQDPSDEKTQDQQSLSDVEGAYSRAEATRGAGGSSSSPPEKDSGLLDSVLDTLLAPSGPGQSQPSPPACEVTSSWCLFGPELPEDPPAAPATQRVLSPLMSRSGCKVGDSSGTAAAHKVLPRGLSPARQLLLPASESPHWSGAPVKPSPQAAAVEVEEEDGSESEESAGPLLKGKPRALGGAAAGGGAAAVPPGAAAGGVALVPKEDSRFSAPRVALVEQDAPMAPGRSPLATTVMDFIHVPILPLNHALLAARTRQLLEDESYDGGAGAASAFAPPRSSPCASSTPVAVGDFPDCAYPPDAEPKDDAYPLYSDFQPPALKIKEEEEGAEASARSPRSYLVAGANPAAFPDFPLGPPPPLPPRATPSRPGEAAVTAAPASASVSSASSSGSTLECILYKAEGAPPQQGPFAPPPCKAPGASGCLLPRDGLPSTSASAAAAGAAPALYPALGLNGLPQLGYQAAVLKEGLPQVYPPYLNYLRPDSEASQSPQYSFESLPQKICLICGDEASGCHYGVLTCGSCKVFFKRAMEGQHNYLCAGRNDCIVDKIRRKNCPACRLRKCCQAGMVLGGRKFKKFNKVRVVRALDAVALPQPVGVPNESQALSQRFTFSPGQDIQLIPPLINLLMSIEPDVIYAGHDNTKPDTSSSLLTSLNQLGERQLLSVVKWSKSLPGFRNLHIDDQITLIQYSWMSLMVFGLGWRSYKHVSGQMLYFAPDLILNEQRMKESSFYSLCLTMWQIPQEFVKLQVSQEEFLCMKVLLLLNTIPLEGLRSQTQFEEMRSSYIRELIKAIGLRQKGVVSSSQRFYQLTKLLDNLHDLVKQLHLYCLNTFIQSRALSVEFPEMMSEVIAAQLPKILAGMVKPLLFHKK
Acetylcholinesterase (Homo sapiens), sequence (P22303 whole entry, looked up): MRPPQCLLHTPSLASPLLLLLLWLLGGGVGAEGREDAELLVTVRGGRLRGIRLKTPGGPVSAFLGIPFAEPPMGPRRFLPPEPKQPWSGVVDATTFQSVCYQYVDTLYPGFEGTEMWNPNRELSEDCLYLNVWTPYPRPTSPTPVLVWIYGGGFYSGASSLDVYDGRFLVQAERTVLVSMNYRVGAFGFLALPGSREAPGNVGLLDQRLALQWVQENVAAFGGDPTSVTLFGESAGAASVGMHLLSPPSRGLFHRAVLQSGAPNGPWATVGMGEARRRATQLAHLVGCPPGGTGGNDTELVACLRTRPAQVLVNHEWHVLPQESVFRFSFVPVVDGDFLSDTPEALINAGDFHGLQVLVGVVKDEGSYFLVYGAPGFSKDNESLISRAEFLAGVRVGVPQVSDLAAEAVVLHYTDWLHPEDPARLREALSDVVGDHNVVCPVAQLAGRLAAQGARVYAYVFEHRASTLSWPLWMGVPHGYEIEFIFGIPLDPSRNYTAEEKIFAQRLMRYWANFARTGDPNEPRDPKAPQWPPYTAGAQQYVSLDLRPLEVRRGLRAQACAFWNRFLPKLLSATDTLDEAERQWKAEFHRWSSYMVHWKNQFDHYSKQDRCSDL

Regarding `O=C1CC(=O)NC(=O)N1`, the Potency result in experiment [1], in experiment [2], in [3], in [4], in experiment [6] and in experiment [8] was “inactive” throughout. Moreover, the Potency entry in experiment [10], in experiment [12], in experiment [14], in experiment [15] and in experiment [16] was “inactive” in each case. For the same compound, the outcome in [5], in experiment [7], in [9], in experiment [11] and in experiment [13] was inactive.
On to `CC(Cl)(Cl)Cl`, for which the Potency result in experiment [1], in experiment [2], in experiment [3], in experiment [6], in experiment [8] and in experiment [10] was “inactive” throughout. The Potency result in experiment [14], in experiment [15] and in experiment [16] was “inactive” each time. Besides, the result in experiment [5], in experiment [7], in experiment [9], in experiment [11] and in [13] was inactive.
Consider `N#CC(Br)(Br)C(N)=O`, for which the Potency result in experiment [1], in experiment [2], in experiment [3], in experiment [6], in experiment [8] and in experiment [14] was “inactive” throughout. Also, the call in [5], in experiment [7], in [9] and in experiment [11] was inactive. In addition, the Potency in [12] is 61.1 µM (active).
Regarding `O=c1[nH]oc2c1CCNC2`, the Potency result in [2], in [17], in experiment [3], in [4], in experiment [6] and in experiment [10] was “inactive” throughout. The Potency result in experiment [14], in experiment [15] and in experiment [16] was “inactive” in each case. Besides, the call in experiment [5], in experiment [7] and in [11] was inactive.
As to `CCN[C@@H](C)Cc1cccc(C(F)(F)F)c1`, the Potency entry in experiment [1], in [3], in experiment [6], in [8], in experiment [10] and in experiment [12] was “inactive” each time. For the same compound, the Potency entry in experiment [16] was “inactive”. For the same compound, the compound was called inactive in [5], in experiment [7], in experiment [9] and in experiment [11].
Consider `CC(Cc1ccccc1)NCCn1cnc2c1c(=O)n(C)c(=O)n2C` (stereo unspecified), for which the Potency entry in experiment [2], in [17], in experiment [3], in experiment [4], in experiment [6] and in experiment [8] was “inactive” in each case. Besides, the Potency entry in [10], in experiment [14], in experiment [15] and in experiment [16] was “inactive” throughout. For the same compound, the compound was called inactive in experiment [5], in experiment [7], in experiment [9], in experiment [11] and in [13].
`[P]#[In]`: the Potency result in experiment [1], in experiment [3], in experiment [4], in [6], in experiment [8] and in [12] was “inactive” in each case. Besides, the Potency entry in experiment [14] and in experiment [15] was “inactive” each time. Besides, the compound was called inactive in experiment [5], in experiment [7], in [9], in experiment [11] and in experiment [13].
In the case of `CC[C@H](O)C(C[C@H](C)N(C)C)(c1ccccc1)c1ccccc1`, the Potency result in [1], in experiment [2], in experiment [4], in [6], in experiment [12] and in experiment [15] was “inactive” throughout. Moreover, in experiment [16], the Potency entry is “inactive”. The call in experiment [5], in [7], in experiment [11] and in experiment [13] was inactive.
On to `C[C@H]1CCCC(=O)CCC/C=C/c2cc(O)cc(O)c2C(=O)O1`, for which the Potency in [1] is 46.8 µM (active) and inactive; in experiment [17], 5.02 µM (active); in experiment [10], 52.5 µM (active); in [12], 46.8 µM (active) and 22.4 µM (active); in experiment [14], 46.8 µM (active) and 22.4 µM (active). The compound was called inactive in experiment [5], in experiment [7], in experiment [9], in experiment [11] and in [13]. Besides, the Potency result in experiment [6], in [8] and in [16] was “inactive” throughout.
In the case of `CC(C)[C@]12CC(=O)[C@H](C)[C@H]1C2`, the Potency result in experiment [1], in experiment [2], in experiment [4], in experiment [6], in [10] and in experiment [12] was “inactive” each time. The Potency entry in [14], in [15] and in experiment [16] was “inactive” throughout. Moreover, the call in experiment [5], in [7] and in experiment [11] was inactive.
Regarding `CON(C)C(=O)Nc1ccc(Br)c(Cl)c1`, the Potency entry in [1], in experiment [2], in experiment [6], in experiment [8], in experiment [10] and in experiment [14] was “inactive” each time. Besides, the Potency entry in [16] is “inactive”. Moreover, the call in [5], in experiment [7], in [9], in experiment [11] and in [13] was inactive. Also, the Potency in [15] was 27.3 µM (active).
